Laboratory results: the supplement of paper PMC10338343
± gives the standard deviation.

test system: MILI (PIWIL2) piRISC loaded with L1MC piRNA (26 nt); assay: pre-steady-state target cleavage rate (min^-1); guide: L1MC piRNA 5'p-UAACUAAAUACUAUGCAAGCUGUAGG; MIWI and MILI are mouse PIWI proteins and EfPiwi is from a freshwater sponge; tags in brackets are library labels; higher = faster piRNA-guided slicing of the target; conditions: auxiliary factor: 500 nM mouse GTSF1
Protocol: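 Cleave-'n-Seq: a library of target RNAs (target site embedded in constant flanks, ACAGCATTCCGCGTTAGTGATATCCG... 5' flank; DNA-blocked outside the site) at 0.1 nM was incubated with 1 nM active mouse MILI or MIWI piRISC (synthetic 5'-monophosphorylated piRNA guide) with or without 500 nM mouse GTSF1 at 33 °C for 1 min to 16 h. Uncleaved targets were sequenced and normalised to non-target controls, and the pooled three trials were fitted to a burst-and-steady-state model to give the pre-steady-state cleavage rate (min^-1; k3 is constrained to at most 1e-4). Sequence is the target site only; target names encode pairing extent (gX:gY) and contiguous / 1-mismatch / 2-mismatch / bulge geometry. Fits with R² ≤ 0 are excluded.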

Sequence | pre-steady-state target cleavage rate
UCCUGCUACAGCUUGCAUAGUAUUUCAGUUA | 0.335 ± 0.075
UCCUGGAUGAGCUUGCUUUGUAUUUAGUUA | 0.0408 ± 0.01
UCCUGGAACAGCUUCCAUUGUAUUUAGUUA | 0.11 ± 0.019
UCCUGCUACAGACUUGCAUAGUAUUUAGUUA | 0.169 ± 0.018
UCCUGGUACACGUUGCAUAGUAUUUAGUAA | 0.166 ± 0.038
UCCUGGAACAGCUUGCAUUGUUUUUAGUUA | 0.0144 ± 0.0059
UCCUGGAACAGCAUGCAUAGUAUUUAGUAA | 0.214 ± 0.019
UCCUGCUAGAGCUUGGAUAGUAUUUAGUUA | 0.178 ± 0.014
UCCUGGAUGUGCUUGCAUAGUAUUUAGGUUA | 0.102 ± 0.019
UCCUGCUAGAGCUUGCAUAGUAUUUACAAA | 0.146 ± 0.039
UCCUGGAACAGGAAGCAUAGUAUUUAGUAA | 0.146 ± 0.013
UCCUGGAUGAGCUUGGAUAGUAUUUAGAUA | 0.0187 ± 0.0061
UCCUGGAUGAGCUAGCAUAGUAUUUAGAAA | 0.209 ± 0.049
UCCUGGAUGUCGAUGCAUAGUAUUUAGAUA | 0.0384 ± 0.011
UCCUGGAUGUCCUUGCAUAGUAUGUAGUUA | 0.107 ± 0.022
UCCUGCUACAGCUUGCAAAGUAUUUAGAUA | 0.0895 ± 0.012
UCCUCCUACAGCUUGCAUAGAUAUUAGUUA | 0.0125 ± 0.0045
UCCUGCUACUCCUUGCAUAGUAUUUUCAAA | 0.0369 ± 0.013
UCCUGGAUCAGCAUGCUUAGUAUUUAGUUA | 0.189 ± 0.019
UCCUGGAUGUGCAUGCAAAGUAUUUAGUUA | 0.0175 ± 0.0048
UCCUCCUACAGCAUGCUUAGUAUUUAGUUA | 0.206 ± 0.015
UCCUGGAUGUCGAAGCAUAGUAGUUUAGUUA | 0.00907 ± 0.0034
UCCUGGAUGAACUUGCAUAGUAUUUAGUUA | 0.128 ± 0.013
UCCUGGAUGAGCUUGGAUUGUAUUUAGUUA | 0.0185 ± 0.0063

same assay, conditions: auxiliary factor: none (no GTSF1)

Sequence | pre-steady-state target cleavage rate
UCCUGCUACAGCUUGCAUAGUAUUUCAGUUA | 0.00409 ± 0.0028
UCCUGGAUGAGCUUGCUUUGUAUUUAGUUA | 0.00403 ± 0.0028
UCCUGGAACAGCUUCCAUUGUAUUUAGUUA | 0.00471 ± 0.0022
UCCUGCUACAGACUUGCAUAGUAUUUAGUUA | 0.00767 ± 0.0021
UCCUGGAACAGCUUGCAUUGUUUUUAGUUA | 0.00334 ± 0.0023
UCCUGGAACAGCAUGCAUAGUAUUUAGUAA | 0.00404 ± 0.0034
UCCUGCUAGAGCUUGGAUAGUAUUUAGUUA | 0.0074 ± 0.0021
UCCUGGAUGUGCUUGCAUAGUAUUUAGGUUA | 0.00588 ± 0.0033
UCCUGGAACAGGAAGCAUAGUAUUUAGUAA | 0.00297 ± 0.0027
UCCUGGAUCAGCAUGCUUAGUAUUUAGUUA | 0.00777 ± 0.0024
UCCUGGAUGUGCAUGCAAAGUAUUUAGUUA | 0.00933 ± 0.0024
UCCUCCUACAGCAUGCUUAGUAUUUAGUUA | 0.00645 ± 0.0024
UCCUGGAUGUCGAAGCAUAGUAGUUUAGUUA | 0.00276 ± 0.0022
UCCUGGAUGAACUUGCAUAGUAUUUAGUUA | 0.00751 ± 0.0026
UCCUGGAUGUCGAUGCAUACUAUUUAGAUA | < 0.0001
